In the library only some 4.6% were active in any assay of this set; here they are far more common.
D1 agonist = human D1 receptor agonism | activation, % at 2 µM | 360,000 tested, 1% active | P21728 | HEK293 T-REx D1 cells, calcium flux, agonist mode
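Inducible HEK293 T-REx D1 cells, force-coupled to calcium signalling, were plated at 4000 cells/well with tetracycline and held overnight at 30 C. After no-wash calcium dye loading, compound-evoked calcium rise over 180 s flagged agonists.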
TRHR agonist = agonists of human TRH receptor; P34981; TRHR cells, calcium flux fluo-8, FDSS agonist mode; activation, % at 2 µM; 360,000 tested, 0.18% active; AID 493084
Target sequence (P34981 whole entry, looked up): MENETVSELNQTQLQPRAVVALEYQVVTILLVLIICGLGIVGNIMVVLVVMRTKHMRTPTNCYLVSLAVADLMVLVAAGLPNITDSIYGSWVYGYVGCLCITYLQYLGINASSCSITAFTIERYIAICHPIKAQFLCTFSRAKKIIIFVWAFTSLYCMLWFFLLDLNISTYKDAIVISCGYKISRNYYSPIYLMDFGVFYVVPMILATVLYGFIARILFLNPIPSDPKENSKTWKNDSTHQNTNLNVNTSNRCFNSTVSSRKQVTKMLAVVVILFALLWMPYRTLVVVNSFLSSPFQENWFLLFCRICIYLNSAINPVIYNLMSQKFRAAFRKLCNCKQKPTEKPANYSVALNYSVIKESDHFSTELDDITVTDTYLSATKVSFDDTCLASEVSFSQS
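Fluo-8-loaded TRHR cells; 10 s baseline, compound added, kinetic Ca2+ fluorescence read 1/s, agonist mode.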
TRHR enhancer = allosteric enhancers of human TRH receptor | TRHR cells, fluo-8 calcium fluorescence, EC20 TRH enhancement | 360,000 tested, 0.66% active | P34981 | AID 493056 | enhancement, % at 2 µM; in the data active = enhancement above about 30%
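Enhancer read-out: after compound pinning and an initial kinetic agonist-mode read, an EC20 of TRH (10 nM final) was injected and fluo-8 calcium signal (Ex 480/Em 530) followed at 1 s/cycle for 100 cycles in TRHR-expressing cells.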
D1 PAM = potentiators of human D1 dopamine receptor; P21728; HEK293 TREx D1 cells, calcium flux, dopamine EC20 potentiation; potentiation, % at 10 µM; 360,000 tested, 0.036% active; AID 504651; in the data active = potentiation above about 30%
D1 antagonist = blocks dopamine activation of the human D1 receptor. HEK293 TREx D1 cells, calcium flux, dopamine EC80; hits give low values. 360,000 tested, 3.2% active. activity change, negative = inhibition, % at 10 µM. P21728. AID 504652; in the data active = activity change below about -30%
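Tetracycline-induced HEK293 Trex D1 cells, force-coupled to calcium, dye-loaded; compounds added and read 180 s, then EC80 dopamine added and calcium flux tracked kinetically another 180 s.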
A number is an active result; i = inactive; ! = not active in a repeat. Rule as the data show it, unless noted: active = activation above about 30%; inactive = the rest.

SMILES	D1 agonist	TRHR agonist	TRHR enhancer	D1 PAM	D1 antagonist
CC(C)N1CCc2c(sc(NC(=O)c3ccc(S(=O)(=O)N4CCOCC4)cc3)c2C(N)=O)C1	i	i	i	i	i
Cc1nc2c(-c3ccccc3)c(C)nn2c(C)c1CCC(=O)N1CCN(c2ccccc2)CC1	i	i	i	i	i
COc1ccccc1N1CCN(C(=O)c2cc(-c3ccc(F)cc3)[nH]c2C)CC1	i	i	i	i	i
CN(C(=O)CSc1nc2ccccc2o1)C1CCCCC1	i	i	i	i	i
O=C(Cc1ccccc1)NCCc1cccc(Cl)c1	i	i	i	i	-55.2
COCCOC(=O)c1[nH]c2c(c1C)C(=O)CC(c1ccc(F)cc1)C2 (stereo not given)	64	i	i	i	i
O=C(CSc1nc2c([nH]c3ccccc32)c(=O)n1-c1ccc(F)cc1)NCc1ccc(F)cc1	i	i	i	i	i
COc1cc(C2C(C(C)=O)=C(O)C(=O)N2Cc2ccccc2)ccc1O (stereo not given)	i	i	i	i	-32
CC1Cc2cc(S(=O)(=O)CCC(=O)Nc3ccc(F)cc3Cl)ccc2N1C(=O)C1CC1 (stereo not given)	i	i	i	i	i
CN(C)CCNC(=O)CN1C(=O)CCn2nc(-c3cn(C)c4ccccc34)cc21	i	i	i	i	i
CCCC(=O)N1CCN(c2ccc(NC(=O)c3ccc(Br)o3)cc2)CC1	i	i	i	i	-43
O=C(Nc1csc([N+](=O)[O-])c1)Nc1c(Cl)cccc1Cl	i	i	i	i	-45
COc1ccc(NC(=O)c2cccc3c(=O)c4c([nH]c23)CCCC4)cc1	i	i	i	i	-33
CSc1ccccc1C(=O)NC1CCSc2ccccc21 (stereo not given)	i	i	i	i	-41
COc1ccc(C)cc1NC(=O)CCCN1C(=O)CN(C)C1=O	i	i	i	i	i
Cc1c(C(=O)Nc2cccc(C#N)c2)sc2nc3n(c(=O)c12)CCCCC3	i	i	i	i	i
CCOC(=O)c1cc(-c2ccccc2)n(CCCC(=O)Nc2ccc(C)c(C)c2)c1C	i	i	i	i	-47.8
CC1(C)Cc2cccc(OCC(=O)OCC(=O)Nc3ccc(C(N)=O)cc3)c2O1	i	i	i	i	-39
COc1cccc(C(=O)Nc2ccc3[nH]ncc3c2)c1	i	i	i	i	-34
CN(C(=O)COC(=O)C1CCN(S(=O)(=O)c2c(Cl)cccc2Cl)CC1)c1ccccc1	i	i	i	i	-32
CCCN(CCC)C(=O)Cn1c(=O)n(CCCCC(=O)NC2CCCC2)c(=O)c2ccccc21	i	i	i	i	i
CNS(=O)(=O)c1cnccc1N1CCN(c2cccc(Cl)c2)CC1	i	i	i	i	-30.5
Cn1nnnc1Sc1ncnc2scc(-c3ccc4c(=O)ccoc4c3)c12	i	i	i	i	i
Cc1nn(C(=O)COc2ccc(Cl)cc2)c(C)c1Sc1ccccc1	i	i	i	i	-37
O=C(O)Cn1cc(/C=N/NC(=O)c2cc3cc(Br)ccc3o2)c2ccccc21	i	i	i	i	-33
SMILES	D1 agonist	TRHR agonist	TRHR enhancer	D1 PAM	D1 antagonist
Cc1ccccc1OCCCCCNCCO	i	i	i	i	i
COc1ccc(-c2cc(C(F)(F)F)nc(SCCC(=O)Nc3ccc(F)cc3F)n2)cc1	i	i	i	i	i
O=C(NNC(=S)NC(=O)C12CC3CC(CC(C3)C1)C2)c1ccncc1	136	36	i	i	i
CCc1ccccc1Nc1nn2c(=O)c3ccc(C(=O)NCCCOC(C)C)cc3nc2s1	i	i	i	i	i
CS(=O)(=O)N1CCN(C(=O)c2ccc(Br)s2)CC1	i	i	i	i	-31.8
O=C(Cn1ncc2c([nH]c3ccccc32)c1=O)NCCCN1CCN(c2ccc(F)cc2)CC1	i	i	i	i	i
Cc1ccc(S(=O)(=O)c2nnn3c2nc(NC2CCCCC2)c2sccc23)cc1C	i	i	i	i	-39
CCc1ccccc1NC(=O)Cn1ccn(-c2cc(C)cc(C)c2)c(=O)c1=O	i	i	i	i	i
Cc1c(C(=O)Nc2ccccc2)sc2nc[nH]c(=O)c12	i	i	i	i	-33
CCN(C(=O)c1nn(-c2ccc(OC)c(Cl)c2)c(=O)c2c1c1ccccc1n2C)c1cccc(C(F)(F)F)c1	i	i	i	i	i
CCCc1cc(=O)[nH]c(Nc2cc(Cl)cc(Cl)c2)n1	i	i	i	i	i
CCn1ncc(Cl)c1C(=O)NC(=S)Nc1ccccc1Br	i	i	i	i	i
COc1ccc(C(=O)NCc2ccc3c(c2)CCN3C(=O)c2ccc(C)cc2)cc1	i	i	i	i	i
Cc1ccc(-c2nnn(CC(=O)N(CCN3CCOCC3)C(C(=O)NC(C)(C)C)c3ccc(C)o3)n2)cc1 (stereo not given)	i	i	37	i	i
CCCCc1cc(=O)oc2c(CN3CCCC3)c(O)c(Cl)cc12	i	i	i	i	-33.0
CCOC(=O)c1ccc(NC(=O)C(CC)Sc2nc3ncccc3o2)cc1 (stereo not given)	i	i	i	i	i
CCOC(=O)c1ccc2c(c1)N(Cc1cccc(C(F)(F)F)c1)C(=O)c1ccccc1S2(=O)=O	i	i	i	i	-51
O=C(Nc1nnc(SCc2ccc(Cl)cc2)s1)c1cnccn1	i	i	i	i	-36.0
N#CCCN(CCN1CCCC1)S(=O)(=O)c1ccc(-c2ccc([N+](=O)[O-])cc2)cc1	38.9	i	i	i	i
COCCCNC(=O)C1CCN(c2nc3ccc(Cl)cc3[nH]2)CC1	i	i	i	i	i
COc1cc(/C=C/C(=O)/C=C(O)/C=C/c2ccc(O)c(OC)c2)ccc1O	261.6	57.9	i	i	i
CC(C)(C)OC(=O)NCCc1nnc(SCc2ccccc2Cl)o1	i	i	i	i	-30
CC(C)C(=O)Nc1ccc(NC(=O)c2ccc([N+](=O)[O-])cc2Cl)cc1	i	i	i	i	-59.4
COc1ccc(-c2cn3nc(N4CCCC(C(=O)Nc5cccc(Cl)c5C)C4)sc3n2)cc1 (stereo not given)	i	i	i	i	i
O=C(COc1ccc(Cl)cc1)Nc1ccccc1C(=O)NCc1cccnc1	88	i	i	i	i
SMILES	D1 agonist	TRHR agonist	TRHR enhancer	D1 PAM	D1 antagonist
CCN1CCN(c2ccc(NC(=O)c3ccc(Br)o3)cc2)CC1	i	i	33	i	i
COc1ccc(CCN(C)Cc2ccc(OCc3ccccc3)c(OC)c2)cc1OC	87	i	i	i	-42
COc1cccc(CNC(=O)c2ccc3nc(CCc4ccccc4)oc3c2)c1OC	48.3	i	i	i	-31.9
Cc1ccc(-c2noc(-c3ccoc3C)n2)cc1	103.7	i	i	i	i
O=C(NCC(c1ccc2c(c1)OCO2)N1CCOCC1)C(=O)Nc1ccc(Cl)cc1 (stereo not given)	i	i	i	i	i
COCCN=C1N[C@@H](c2cccc(C(F)(F)F)c2)C(C(=O)OC)=C(C)N1Cc1ccccc1	31.8	i	i	i	i
O=C(CC1CCCCC1)OCn1nnc2ccccc2c1=O	i	i	i	i	i
O=C(NCCc1ccc(Cl)cc1)c1cc(-c2ccccc2)n[nH]1	i	i	i	i	-31
